This passage reports remaining activity results from PubChem BioAssay.

Active and inactive are the calls of the source. The rule behind the calls is not given here.

The assay relates to Aerobactin synthetase IucA (Klebsiella pneumoniae, hypervirulent). Nature of the assay: IucA enzyme inhibition, biochemical, LOPAC library, absorbance readout (AID 1346212).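 Note: 100% = no compound wells and 0% = no enzyme wells.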 The settings on record: IucA enzyme assay, absorbance (OD) readout; active compounds read low;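 tested at 8 µM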.
One may read the remaining activity as the signal under treatment as a percentage of the control signal. For the molecule `CC#C[C@]1(O)CC[C@H]2[C@@H]3CCC4=CC(=O)CCC4=C3[C@@H](c3ccc(N(C)C)cc3)C[C@@]21C`, the remaining activity was 111% (inactive).

Turning to `Cc1ccccc1/C=C/C1=NCCN1`, the remaining activity is 120% (inactive). Under `C1CCC(N=C(NC23CC4CC(CC(C4)C2)C3)N2CCOCC2)CC1` stands 122% (inactive); under `Cn1c(=O)[nH]c2ncn(C)c2c1=O`, 113% (inactive); under `Cc1nc(N=Nc2ccc(S(=O)(=O)O)cc2S(=O)(=O)O)c(COP(=O)(O)O)c(C=O)c1O`, 106% (inactive). In the case of `O=Nc1ccc2oc(=O)ccc2c1` it was 103% (inactive). Under `Cc1ccc(S(=O)(=O)/C=C/C#N)cc1` stands 100% (inactive); under `CO/N=C(\C(=O)N[C@@H]1C(=O)N2C(C(=O)O)=C(CSc3nc(=O)c(=O)[nH]n3C)CS[C@H]12)c1csc(N)n1`, 117% (inactive).

Regarding `CC[C@]1(O)C[C@H]2CN(CCc3c([nH]c4ccccc34)[C@@](C(=O)OC)(c3cc4c(cc3OC)N(C=O)[C@H]3[C@@](O)(C(=O)OC)[C@H](OC(C)=O)[C@]5(CC)C=CCN6CC[C@]43[C@@H]65)C2)C1`, the remaining activity is 109% (inactive). Under `CC(=O)O[C@H]1C[C@@]2(C)[C@@H](C[C@@H](O)[C@H]3[C@@]4(C)CC[C@@H](O)[C@@H](C)[C@@H]4CC[C@@]32C)/C1=C(\CCC=C(C)C)C(=O)O` stands 96.1% (inactive); under `N=C(N)N1CCc2ccccc2C1`, 106% (inactive); under `COc1cc(-c2ccc(=O)[nH]n2)ccc1OC(F)F`, 119% (inactive). Under `Nc1ccc2c3c(cccc13)C(=O)NC2=O` stands 112% (inactive); under `Nc1ccn([C@H]2CC[C@@H](CO)O2)c(=O)n1`, 121% (inactive); under `O=C[C@H](Cl)[C@@H](O)[C@H](O)[C@H](O)CO`, 101% (inactive). Under `CC(C)(Sc1ccc(CCN(CCCCC2CCCCC2)C(=O)NC2CCCCC2)cc1)C(=O)O` stands 119% (inactive); under `O=C(NCCNCC(O)COc1ccc(O)cc1)N1CCOCC1` (stereo not given), 118% (inactive).

On to `Cc1cc(C)c(NC(=O)C[C@H](CC(=O)O)c2cccc3ccccc23)c(C(=O)N2CCC3(CCCC3)CC2)c1`, for which the remaining activity was 103% (inactive).

On to `Nc1ncnc2n[nH]c(Nc3ccc(F)cc3)c12`, for which the remaining activity was 101% (inactive). With `CC(=O)C(C)=O`, the remaining activity was 97% (inactive). `C#CCn1c(=O)c2c(ncn2C)n(C)c1=O`: the remaining activity was 109% (inactive). For `COc1cc(NS(C)(=O)=O)ccc1Nc1c2ccccc2nc2ccccc12`, the remaining activity was 108% (inactive).

Consider `Cn1cnc2c(NCc3ccccc3)nc(NCCO)nc21`, for which the remaining activity was 119% (inactive). In the case of `O=C(O)C1=CCNCC1`, the remaining activity is 95.2% (inactive). In the case of `COc1ccccc1NC(=O)Nc1nc(-c2cccnc2)nc2ccccc12` it was 105% (inactive).
